Data as given in the antibiotic and cytotoxicity screens of Wong et al. (2023).
Screen size: about 39,000 compounds; about 3,300 (8.5%) were called active. What follows is part of a selection rich in actives, with near analogues and random picks from the rest.

System: HepG2
Assay: cytotoxicity call (relative viability < 0.9)
Conditions: 10 µM

| Structure (SMILES) | cytotoxicity call |
| --- | --- |
| Cc1noc(C)c1NC(=O)Nc1ccc2c(c1)C(=O)N([C@H](C)CO)C[C@H](C)[C@H](CN(C)C(=O)C1CCCCC1)OCCCC[C@H](C)O2 | inactive |
| COc1ccc2c3c([nH]c2c1)[C@@H](CO)N(Cc1ccncc1)C[C@]13CCN(CC1)Cc1ccc(cc1)-c1ccccn1 | inactive |
| O=C(CN1CCOCC1)NCC[C@@H]1CC[C@@H](NC(=O)c2ccc3c(c2)OCO3)[C@H](CO)O1 | inactive |
| COc1ccc(S(=O)(=O)Nc2ccc3c(c2)C(=O)N([C@H](C)CO)C[C@@H](C)[C@@H](CN(C)S(=O)(=O)c2ccc(OC)cc2)O3)cc1 | inactive |
| COc1ccccc1CN(C)C[C@@H]1OCc2ccccc2-c2c(n(C)c3ccccc23)C(=O)N([C@H](C)CO)C[C@H]1C | inactive |
| C[C@@H]1CCCCO[C@@H](CN(C)C(=O)C2CCCCC2)[C@H](C)CN([C@@H](C)CO)C(=O)c2cc(NC(=O)c3ccncc3)ccc2O1 | inactive |
| CO[C@H]1C[C@@H]2CC[C@@H](C)[C@@](O)(O2)C(=O)C(=O)N2CCCC[C@H]2C(=O)O[C@H]([C@H](C)C[C@@H]2CC[C@@H](OC(=O)C(C)(CO)CO)[C@H](OC)C2)CC(=O)[C@H](C)/C=C(\C)[C@@H](O)[C@@H](OC)C(=O)[C@H](C)C[C@H](C)/C=C/C=C/C=C/1C | inactive |
| C[C@H](NC(=O)N(C)C[C@H]1OCc2ccccc2-c2ccccc2C(=O)N([C@H](C)CO)C[C@@H]1C)c1ccccc1 | inactive |
| C=CC[C@@H](CC(=O)N(CCO)Cc1ccccc1)C(=O)N[C@@H](COC(=O)[C@@H](CC=C)CC(=O)OC(C)(C)C)Cc1c[nH]c2ccccc12 | inactive |
| CN(C)CCCNC(=O)C[C@@H]1CC[C@@H]2[C@@H](COc3ccc(NS(C)(=O)=O)cc3C(=O)N2C)O1 | inactive |
| COC(=O)C1=C(C)NC(C)=C(C(=O)OCC(C)C)C1c1ccccc1[N+](=O)[O-] (configuration not stated) | inactive |
| C[C@@H]1CN([C@H](C)CO)C(=O)c2cc(NC(=O)Nc3ccc4c(c3)OCO4)ccc2O[C@@H](C)CCCCO[C@H]1CN(C)Cc1ccc(C(F)(F)F)cc1 | active |
| C[C@@H]1CCCCO[C@@H](CN(C)C(=O)c2ccccc2)[C@@H](C)CN([C@@H](C)CO)C(=O)c2cc(NC(=O)NC3CCCCC3)ccc2O1 | inactive |
| Cc1ccc(S(=O)(=O)Nc2ccc3c(c2)C(=O)N([C@@H](C)CO)C[C@H](C)[C@H](CN(C)Cc2ccc4c(c2)OCO4)OCCCC[C@H](C)O3)cc1 | inactive |
| C[C@H](CO)N1C[C@H](C)[C@@H](CN(C)S(=O)(=O)c2cccs2)Oc2ccc(NC(=O)Cn3cnnn3)cc2CC1=O | inactive |
| C[C@@H]1CN([C@@H](C)CO)C(=O)c2cc(NC(=O)Nc3cccc4ccccc34)ccc2O[C@@H]1CN(C)Cc1ccc(-c2ccccc2)cc1 | inactive |
| O=C(CN1CCOC1=O)N1CCC2(CCC(=O)N(CCCn3ccnc3)C2)CC1 | inactive |
| CCN1C(=O)S/C(=C\C(=O)O)C1=O | inactive |
| C[C@@H]1CN([C@@H](C)CO)C(=O)c2cc(NC(=O)Nc3ccc(F)cc3)ccc2O[C@@H](C)CCCCO[C@H]1CN(C)Cc1ccc(C(F)(F)F)cc1 | active |
| CO[C@H]1CN(C)C(=O)c2cc(NC(=O)c3ccc(F)cc3)ccc2OC[C@@H](C)N(C(=O)CN(C)C)C[C@H]1C | inactive |
| O=C(C[C@H]1C[C@H]2c3cc(NC(=O)Nc4ccccc4F)ccc3O[C@H]2[C@H](CO)O1)NCc1ccc(Oc2ccccc2)cc1 | inactive |
| C[C@@H]1CN([C@H](C)CO)C(=O)c2cc(NC(=O)Nc3ccc4c(c3)OCO4)ccc2O[C@@H](C)CCCCO[C@@H]1CN(C)S(=O)(=O)c1ccccc1 | inactive |
| C[C@H](CO)N1C[C@H](C)[C@@H](CN(C)Cc2cncnc2)Oc2ncc(C#C[C@@H](C)O)cc2C1=O | inactive |
| C[C@H]1CCCCO[C@H](CN(C)Cc2ccc(C(F)(F)F)cc2)[C@@H](C)CN([C@@H](C)CO)C(=O)c2cc(NC(=O)Cc3ccccc3)ccc2O1 | active |

| Structure (SMILES) | cytotoxicity call |
| --- | --- |
| C[C@H]1CN([C@@H](C)CO)C(=O)Cc2cc(NC(=O)Cn3cnnn3)ccc2O[C@H]1CN(C)C(=O)Nc1ccc2c(c1)OCO2 | inactive |
| Cc1ccc(S(=O)(=O)Nc2ccc3c(c2)C(=O)N([C@H](C)CO)C[C@H](C)[C@@H](CN(C)C(=O)Nc2ccc(C(F)(F)F)cc2)OCCCC[C@@H](C)O3)cc1 | inactive |
| CC(C)NC(=O)N(C)C[C@H]1Oc2ccc(NC(=O)Cn3cnnn3)cc2C(=O)N([C@H](C)CO)C[C@H]1C | inactive |
| C[C@@H]1CN([C@@H](C)CO)C(=O)Cc2cc(NC(=O)CCCCCC(=O)Nc3ccccc3N)ccc2O[C@@H]1CN(C)C(=O)Nc1cccc2ccccc12 | inactive |
| CNC[C@H]1OCCCC[C@@H](C)Oc2ccc(NC(=O)Nc3ccc(C(F)(F)F)cc3)cc2C(=O)N([C@H](C)CO)C[C@H]1C | inactive |
| C[C@H](CO)N1C[C@H](C)[C@H](CN(C)S(C)(=O)=O)Oc2ccc(NC(=O)Nc3ccc(C(F)(F)F)cc3)cc2CC1=O | inactive |
| COc1ccc2c3c([nH]c2c1)[C@@H](CO)N(C[C@]13CN(CC2CCOCC2)C1)C(=O)Nc1c(noc1C)C | inactive |
| COc1ccc(S(=O)(=O)N2C[C@@H](O)COC[C@H]3O[C@H](CC(=O)N[C@H]4CCN(Cc5ccccc5)C4)CC[C@@H]32)cc1 | inactive |
| C[C@@H]1CN([C@@H](C)CO)C(=O)c2cccc(NS(C)(=O)=O)c2O[C@H]1CN(C)S(=O)(=O)c1cn(C)cn1 | inactive |
| O=C(C[C@H]1CC[C@@H]2[C@H](COC[C@H](O)CN2S(=O)(=O)c2ccccc2)O1)NCCN1CCCCC1 | inactive |
| C=CCC[C@H](Cc1ccc(F)cc1)C(=O)OC[C@@H](NC(=O)[C@@H](CC=C)CC(=O)N[C@H](CO)Cc1ccccc1)C(C)(C)C | inactive |
| O=C(Nc1ccc(Oc2ccc(Cl)cc2)c(Cl)c1)c1cc(I)cc(I)c1O | active |
| Cc1noc(C)c1NC(=O)Nc1ccc2c(c1)C(=O)N([C@H](C)CO)C[C@H](C)[C@H](CN(C)S(=O)(=O)c1ccccc1)O2 | inactive |
| C[C@H](CO)N1C[C@H](C)[C@H](CN(C)Cc2ccc(Cl)c(Cl)c2)Oc2ccc(NC(=O)Nc3ccc4c(c3)OCO4)cc2CC1=O | active |
| C[C@@H]1CCCCO[C@@H](CN(C)CC2CCCCC2)[C@@H](C)CN([C@@H](C)CO)C(=O)c2cc(NC(=O)NC3CCCCC3)ccc2O1 | inactive |
| COc1cccc(-c2cn(CC[C@@H]3CC[C@H](NC(=O)CN(C)C)[C@H](CO)O3)nn2)c1 | inactive |
| CN[C@H]1CC[C@@H](c2ccc(Cl)c(Cl)c2)c2ccccc21 | active |
| C[C@@H]1CN([C@@H](C)CO)S(=O)(=O)c2ccc(C#Cc3ccncc3)cc2O[C@H]1CN(C)C(=O)Nc1ccc2c(c1)OCO2 | active |
| CCC1(O)CC2CN(CCc3c([nH]c4ccccc34)C(C(=O)OC)(c3cc4c(cc3OC)N(C=O)C3C(O)(C(=O)OC)C(OC(C)=O)C5(CC)C=CCN6CCC43C65)C2)C1.O=S(=O)(O)O (configuration not stated) | active |
| C[C@@H]1CN([C@@H](C)CO)C(=O)c2cc(NC(=O)CCCCCC(=O)Nc3ccccc3N)ccc2O[C@@H]1CN(C)Cc1ccc(-c2ccccc2)cc1 | active |
| COC(=O)CCC(C)C1CCC2C3C(O)CC4CC(O)CCC4(C)C3CC(O)C12C (configuration not stated) | active |
| CCCNC(=O)C[C@H]1CC[C@@H]2[C@H](COc3ccc(NS(=O)(=O)c4ccccc4C)cc3C(=O)N2C)O1 | inactive |
| CCOc1ccc(Nc2nc3c(=O)nc[nH]c3n2[C@H]2O[C@@H](CO)[C@@H](O)[C@@H]2O)cc1 | inactive |
| CC=C(C)C(=O)OC1C(OC(C)=O)C2(CO)C(O)CC3(C)C(=CCC4C5(C)CCC(OC6OC(C(=O)O)C(OC7OC(CO)C(O)C(O)C7O)C(O)C6OC6OC(CO)C(O)C(O)C6O)C(C)(CO)C5CCC43C)C2CC1(C)C (configuration not stated) | active |

| Structure (SMILES) | cytotoxicity call |
| --- | --- |
| C[C@@H]1CN([C@H](C)CO)C(=O)c2cc(NC(=O)Nc3ccc(C(F)(F)F)cc3)ccc2O[C@@H](C)CCCCO[C@H]1CN(C)C | inactive |
| C[C@@H]1CN([C@@H](C)CO)C(=O)c2cc(C#Cc3cccnc3)cnc2O[C@@H]1CN(C)S(=O)(=O)c1ccccc1F | inactive |
| C[C@@H]1CCCCO[C@H](CN(C)S(=O)(=O)c2ccc(Cl)cc2)[C@H](C)CN([C@@H](C)CO)C(=O)c2cc(NS(=O)(=O)c3ccc(F)cc3)ccc2O1 | active |
| C[C@H]1CCCCO[C@@H](CN(C)C(=O)Nc2ccc3c(c2)OCO3)[C@@H](C)CN([C@@H](C)CO)C(=O)c2cc(NS(=O)(=O)c3ccc(F)cc3)ccc2O1 | inactive |
| C[C@@H]1CCCCO[C@H](CN(C)Cc2ccc3c(c2)OCO3)[C@@H](C)CN([C@H](C)CO)C(=O)c2cc(NS(=O)(=O)c3ccc(Cl)cc3)ccc2O1 | inactive |
| C[C@@H]1CN([C@@H](C)CO)C(=O)Cc2cc(NC(=O)Nc3ccc(C(F)(F)F)cc3)ccc2O[C@H]1CN(C)Cc1ccc(C(F)(F)F)cc1 | active |
| Cc1noc(C)c1NC(=O)N[C@H]1C=C[C@@H](CC(=O)NCCCN(C)C)O[C@H]1CO | inactive |
| COc1ccc(S(=O)(=O)Nc2ccc3c(c2)C(=O)N([C@H](C)CO)C[C@H](C)[C@@H](CN(C)C(=O)Nc2ccc4c(c2)OCO4)OCCCC[C@@H](C)O3)cc1 | inactive |
| NC(=O)c1cccc(Br)n1 | inactive |
| CC(C)C[C@H]1NC(=O)[C@@H](CCCN)NC(=O)[C@H](C(C)C)NC(=O)[C@H]2CCCN2C(=O)[C@@H](Cc2ccccc2)NC(=O)[C@@H](CC(C)C)NC(=O)[C@@H](CCCN)NC(=O)[C@H](C(C)C)NC(=O)[C@H]2CCCN2C(=O)[C@@H](Cc2ccccc2)NC1=O | active |
| C[C@H](CO)N1C[C@H](C)[C@@H](CN(C)C(=O)Nc2ccc(F)cc2)Oc2ccc(NS(C)(=O)=O)cc2CC1=O | inactive |
| Cc1cc(C)n(C(=O)Cn2cc([N+](=O)[O-])cn2)n1 | inactive |
| C[C@H]1CN([C@@H](C)CO)C(=O)c2cccc(NS(=O)(=O)c3ccccc3)c2O[C@H]1CN(C)S(=O)(=O)c1cn(C)cn1 | inactive |
| C[C@H]1CN([C@@H](C)CO)S(=O)(=O)c2ccc(C#Cc3cccnc3)cc2O[C@@H]1CN(C)C(=O)Nc1ccc2c(c1)OCO2 | inactive |
| CC1(C)C=Cc2c(nc3ccccc3c2NCc2ccccc2)C1 | active |
| Cc1noc(C)c1NC(=O)Nc1ccc2c(c1)CC(=O)N([C@@H](C)CO)C[C@H](C)[C@@H](CN(C)C(=O)NC(C)C)O2 | inactive |
| NC(=O)N1C(=O)[C@H]2[C@H](C1=O)[C@H]1C=C(c3ccc(CO)cc3)[C@@H]2[C@@H](C2CC2)N1Cc1cc2c(cc1Br)OCO2 | inactive |
| COC(=O)C1=C2CC[C@H](CO)NC(=O)N[C@H](Cc3ccccc3)C(=O)NCc3cn(nn3)C[C@H](Cc3ccccc3)NC(=O)c3oc(c(C(=O)OC)c3C(=O)OC)CC[C@H](CO)NC(=O)N[C@H](Cc3ccccc3)C(=O)NCc3cn(nn3)C[C@H](Cc3ccccc3)NC(=O)C(=C1C(=O)OC)O2 | inactive |
| COc1ccc(C#Cc2cnc3c(c2)C(=O)N([C@H](C)CO)C[C@H](C)[C@H](CN(C)C(=O)NC(C)C)O3)cc1OC | inactive |
| C[C@@H]1CN([C@@H](C)CO)C(=O)Cc2cc(NS(=O)(=O)c3ccc(F)cc3)ccc2O[C@H]1CN(C)Cc1ccc(Cl)c(Cl)c1 | inactive |
| C[C@H]1CN([C@@H](C)CO)C(=O)c2cc(NC(=O)NC3CCCCC3)ccc2O[C@H]1CN(C)C(=O)Nc1cccc2ccccc12 | active |
| Nc1ccn([C@@H]2CS[C@H](CO)O2)c(=O)n1 | inactive |
| C[C@@H]1CCCCO[C@H](CN(C)C(=O)Nc2ccc(F)cc2)[C@@H](C)CN([C@@H](C)CO)C(=O)c2cc(NC(=O)NC3CCCCC3)ccc2O1 | inactive |
| COCC#Cc1ccc([C@@H]2[C@@H](CO)N3C(=O)CN(C(=O)c4cccnc4)C[C@H]23)cc1 | inactive |
